# KB-V1 MDR tox: KB-V1 MDR subline cytotoxicity; AID 1347076; Potency, µM (highest dose often 46.1 µM), hits mostly cytotoxic; hit rate 3.4% among 400,000; KB-V1 MDR cells viability, CellTiter-Glo, 72 h; also: nearly all actives have a fitted effect of over 60% in size
#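 KB-V1, DMEM (no phenol red) + 10% FBS; cpd pin-transferred, titration series; 72 h, 37 degrees C; CellTiter-Glo, luminescence. Data normalized, curve-fit.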
# HT1080 IDH1KD tx: kills HT-1080 cells with IDH1 knockdown | HT-1080 IDH1 knockdown viability, ATP luminescence, 48 h | Potency, µM (top dose mostly 46.1 µM), inactives show top-dose activity, negative = toxicity, usual class: cytotoxic | AID 686971 | hit rate 2% among 360,000;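 also: 0% = DMSO wells and -100% = cell-free medium wells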
#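 Luminescent ATP read-out (CellTiter-Glo, 10 min at room temperature) after 48 h compound exposure at 37 °C gave viability of IDH1-knockdown HT-1080 cells. Activity was normalised to DMSO and cell-free wells, then fitted as concentration-response curves.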
# DT40 TDP1 no CPT: qHTS for Inhibitors of human tyrosyl-DNA phosphodiesterase 1 (TDP1): qHTS in cells in absence of CPT; Potency, µM (highest dose often 46.2 µM), without a hit: at the top dose activity change, negative = growth inhibition, usual class: inhibitors; DT40 Tdp1-/- hTDP1 cells, no CPT, ATP luminescence, 48 h; hit rate 15% among 420,000; AID 686978, 2013; also: nearly all actives have a fitted effect of over 55% in size
#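 A cellular qHTS used chicken DT40 cells lacking endogenous Tdp1 but carrying stably transfected human TDP1. Compounds were applied without camptothecin, and cell growth kinetics were judged by ATP-dependent luminescence after ≥48 hr.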
# HT1080-NT tox: kills 2HG-producing HT-1080-NT fibrosarcoma cells; HT-1080-NT fibrosarcoma viability, CellTiter-Glo ATP luminescence, 48 h; Potency, µM (titrated, usually from 46.1 µM), inactives show top-dose activity, negative = less viability, usual class: cytotoxic; hit rate 1.6% among 360,000; AID 686970;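 also: NT is the 2HG producing partner of a matched IDH1 knockdown line; 0% = DMSO-treated cells and -100% = media-only wells without cells; nearly all actives have a fitted effect of over 55% in size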
#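 Viability of the 2HG-overproducing fibrosarcoma line after 48 hours of compound exposure at 37 degrees C was determined by luminescence with CellTiter-Glo, and concentration-effect curves were then fitted and categorized.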
# TDP1 cell CPT: DT40-hTDP1 cell growth loss with CPT | chicken DT40 Tdp1-/-;hTDP1 cells + 20 nM CPT, ATP luminescence, 48 h | Potency, µM (top dose mostly 46.2 µM), inactives show at the highest dose activity change, negative = growth inhibition, most hits filed as inhibitors | hit rate 12% among 420,000 | AID 686979; also: nearly all actives have a fitted effect of over 55% in size
#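 Cell growth measured by CellTiter-Glo luminescence after a minimum 48 h, 37 C compound exposure with 20 nM CPT in Tdp1-knockout DT40 cells stably expressing hTDP1, seeded 400/well; qHTS titration format.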
# KB-3-1 cytotox: kills parental KB-3-1 adenocarcinoma cells; hit rate 1.4% among 400,000; KB-3-1 viability, CellTiter-Glo ATP luminescence, 72 h; Potency, µM (top dose mostly 46.1 µM), most hits filed as cytotoxic; also: nearly all actives have a fitted effect of over 60% in size
#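 Luminescent ATP read-out (CellTiter-Glo) measures survival of drug-naive KB-3-1 cells after 72 h compound exposure at 37 °C. Titration series was screened from lowest to highest concentration, with DMSO vehicle plates as background controls.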
# An asterisk follows results filed as active; i = inactive; u = inconclusive; x = not tested or not shown; [ ] = remark or other dose. A selection: hits, their analogues and other compounds. The true share with any hit is near 19%. Calls follow the shape of the dose curve; as a rule, active = well fitted curve in the direction sought with a large enough effect; inconclusive = small, poorly fitted or top-dose-only effect, or another doubt; inactive = no such curve, though single readings can be large; an effect the other way counts as inactive or inconclusive. Unless noted, % is scaled to controls: 0 for no effect and ±100 for the full control effect; potency is read from the fitted curve at half-maximal effect.
SMILES,KB-V1 MDR tox,HT1080 IDH1KD tx,DT40 TDP1 no CPT,HT1080-NT tox,TDP1 cell CPT,KB-3-1 cytotox
COc1ccc(NC(=O)CSc2n[nH]c(-c3ccccn3)n2)cc1,i,u,23µM*,-15%,16µM*,u
CC(CC(=O)Nc1ccc2c(c1)c(=O)n(C)n2Cc1cccc(C(F)(F)F)c1)C(F)(F)F (stereo unspecified),i,9%,u,13%,-27%,i
CCN(CC)S(=O)(=O)c1cccc(-c2nnc(SCc3nc4ccccc4s3)o2)c1,u,-17%,21µM*,-5%,u,u
Cc1cc(C)c(S(=O)(=O)N2C[C@H]3CON(C)[C@H]3C[C@H]2c2ccc(N3CCCCC3)cc2)c(C)c1,i,-21%,u,-4%,u,i
Cc1ccc(C(=O)N/N=C/C2=Cc3ccccc3OC2C)cc1 (stereo unspecified),i,-16%,15µM*,-21%,u,i
COc1ccccc1CC(=O)Nc1cccc2ccccc12,i,0%,-25%,0%,-23%,i
O=C1NC(=O)c2cc(Br)cc3cccc1c23,u,u,-18%,9%,-2%,i
COc1ccc(/C=N\NC(=O)c2ccccc2F)cc1COc1ccc(F)cc1F,u,2.3µM*,2.6µM*,2.3µM*,2.6µM*,5.2µM*
COc1cc(C(=O)N2CCC(c3nc4ccccc4s3)CC2)cc(OC)c1OC,u,x,21µM*,x,u,i
Cc1cc(C)n2c(NCc3ccccc3)c(CCc3ccccc3)nc2n1,u,-18%,u,-12%,u,i
CC(=NNC(=O)c1cccc(S(=O)(=O)N2CCOCC2)c1)c1ccc(Cl)cc1,u,-4%,-27%,-15%,u,i
CC1CCCC(NC(=O)c2ccc(F)c(S(=O)(=O)N3CCOCC3)c2)C1C (stereo unspecified),u,6%,u,-1%,u,i
Cc1cc(Cl)c(OCCCNCc2ccccc2)c(Br)c1,u,-24%,18µM*,-22%,u,u
COc1ccc(/C=N/NC(=O)c2ccc(OC)c(OC)c2)cc1COc1c(F)c(F)c(F)c(F)c1F,i,u,u,-3%,16µM*,i
Cn1cc(C(=O)NCCN2CCN(c3cccc(Cl)c3)CC2)c2c3ccccc3n(C)c2c1=O,i,14%,15µM*,2%,26µM*,i
CCN(CC)S(=O)(=O)c1ccc(OCC2CCCCO2)c([N+](=O)[O-])c1 (stereo unspecified),u,-6%,u,-6%,u,i
CCCCCc1cc(=O)oc2c(C(CCN3CCCC3)c3ccc(N(C)C)cc3)c(OC)cc(OC)c12 (stereo unspecified),i,-24%,8.2µM*,-20%,15µM*,u
COc1ccc(C(C(=O)NC2CCCC2)N(Cc2ccco2)C(=O)c2snc(C(N)=O)c2N)cc1OC (stereo unspecified),i,3%,-5%,8%,u,i
COc1ccc(C(=O)OCC(=O)N2CCc3ccccc3C2)cc1OC,x,4%,-18%,21%,u,x
Cc1cccc(C(=O)N2CCN(c3ccc([N+](=O)[O-])c(NCc4ccco4)c3)CC2)c1,i,-3%,21µM*,-8%,u,i
COc1cc(Cl)c(NS(=O)(=O)c2ccc(-c3coc(C)n3)cc2)c(OC)c1,i,x,4.1µM*,x,3.7µM*,u
CCc1ccc(C(=O)c2cn(Cc3ccc(F)cc3)c3cc(OC)c(OC)cc3c2=O)cc1,u,x,6.5µM*,x,5.8µM*,u
CN(C)c1ccc(-c2noc(C3CC(=O)N(c4ccc5c(c4)OCCO5)C3)n2)cc1 (stereo unspecified),u,x,2.9µM*,x,4.6µM*,u
COc1cccc(-c2nc3cc(SC)ccc3cc2CN(C(=O)c2sccc2C)C2CC2)c1,x,x,-2%,x,2%,x
